Experimental findings from PubChem BioAssay are described below.

Calls of active or inactive are those of the source.

Assay [1] deals with Human papillomavirus type 1a protein E7 (residues 44-93). Briefly: small molecules binding HPV E7 44-93 – biochemical, small-molecule microarray, residues 44-93, 635 nm fluorescence, primary screen (AID 1108).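 Further: E7 fragment applied at 1 µg/mL in TBST for 1 h at 4 C; score combines spot fluorescence with its signal to noise ratio.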 To be noted: fluorescence 635 nm, higher = more signal.
Assay [2] in a line: hepatitis C replication reporter changes, two-sided – Huh7 cells, luciferase reporter, HCV replication inhibitor project, primary screen (AID 1109).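 Further: huh7 hepatoma cells harbouring a luciferase neomycin HCV replicon reporter; luciferase luminescence as measure of HCV replicon replication; test concentration not given here.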 To be noted: Huh7 HCV replicon luciferase reporter, 48 h; higher = more signal. (Reporter assays use an easily measured gene product as a stand-in for the process of interest.)
The target of assay [3] is Left-right determination factor 2 (Homo sapiens) (UniProt O00292). Briefly: small molecules binding LEFTY2 protein – biochemical, small-molecule microarray, 635 nm fluorescence scan, primary screen (AID 1110). The note with it: higher = more signal.
Chain of Left-right determination factor 2 (Homo sapiens) (O00292 whole entry, looked up): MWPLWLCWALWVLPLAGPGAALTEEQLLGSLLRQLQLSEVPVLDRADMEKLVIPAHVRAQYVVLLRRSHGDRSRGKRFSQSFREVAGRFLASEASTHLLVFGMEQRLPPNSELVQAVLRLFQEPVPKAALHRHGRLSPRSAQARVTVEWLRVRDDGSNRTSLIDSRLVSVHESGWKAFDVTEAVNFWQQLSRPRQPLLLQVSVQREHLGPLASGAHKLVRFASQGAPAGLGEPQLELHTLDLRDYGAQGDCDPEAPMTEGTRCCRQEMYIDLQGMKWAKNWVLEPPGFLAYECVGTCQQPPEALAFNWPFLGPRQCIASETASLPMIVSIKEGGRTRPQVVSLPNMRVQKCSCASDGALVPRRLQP
Assay [4] deals with Calmodulin-1 (Homo sapiens) (UniProt P0DP23). The assay is described as follows: small molecules binding calmodulin-1 with EGTA – biochemical, small-molecule microarray, Cy5-labelled CALM1, profiling panel (AID 1111).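 Further: labelled calmodulin applied in Tris saline Tween buffer holding calcium plus EGTA and DTT.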 To be noted: Cy5-CALM1 binding fluorescence, higher = more signal.
For assay [5] the target is unchanged. The assay is described as follows: small molecules binding Ca-loaded calmodulin-1 – biochemical, small-molecule microarray, Cy5-labelled CALM1, plus calcium, artefact control for SMM control-protein annotation, profiling panel (AID 1112).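 Further: score merges spot fluorescence with signal to noise from triplicate slides.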 To be noted: Cy5-CALM1 binding fluorescence, higher = more signal.
Assay [6] in a line: probe aWnt5a binding to arrayed compounds – biochemical, biotinylated probe, 635/667 nm fluorescence, primary screen (AID 1113).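 Further: score merges 667 nm fluorescence intensity with signal-to-noise per printed feature.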 The note with it: small-molecule microarray, higher = more signal.
Assay [7] can be described thus: probe aShh binding to arrayed compounds – biochemical, biotinylated probe, 635/667 nm fluorescence, primary screen (AID 1114).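 Further: probe is biotin-labelled aShh protein from a stem cell growth factor screen; measures binding of labelled protein to compounds printed on the slide; score merges feature fluorescence at 667 nm with signal-to-noise.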 To be noted: small-molecule microarray, higher = more signal.
A short description of assay [8]: probe aNog binding to arrayed compounds – biochemical, biotinylated probe, 635/667 nm fluorescence, primary screen (AID 1115).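 Further: probe is biotinylated aNog protein used at 0.15 µg/mL for 1 h at 4 C; z-score combines 667 nm fluorescence of each spot with its signal to noise.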 To be noted: small-molecule microarray, higher = more signal.
The target in assay [9] is Torsin-1A-interacting protein 1 (Homo sapiens) (UniProt Q5JTV8). Briefly: compound microarray binding of lysate hLAP1 – cell lysate, small-molecule microarray, COS7 lysate, 635/667 nm fluorescence, primary screen (AID 1116). To be noted: 635 nm fluorescence, higher = more signal.
Chain of Torsin-1A-interacting protein 1 (Homo sapiens) (Q5JTV8 whole entry, looked up): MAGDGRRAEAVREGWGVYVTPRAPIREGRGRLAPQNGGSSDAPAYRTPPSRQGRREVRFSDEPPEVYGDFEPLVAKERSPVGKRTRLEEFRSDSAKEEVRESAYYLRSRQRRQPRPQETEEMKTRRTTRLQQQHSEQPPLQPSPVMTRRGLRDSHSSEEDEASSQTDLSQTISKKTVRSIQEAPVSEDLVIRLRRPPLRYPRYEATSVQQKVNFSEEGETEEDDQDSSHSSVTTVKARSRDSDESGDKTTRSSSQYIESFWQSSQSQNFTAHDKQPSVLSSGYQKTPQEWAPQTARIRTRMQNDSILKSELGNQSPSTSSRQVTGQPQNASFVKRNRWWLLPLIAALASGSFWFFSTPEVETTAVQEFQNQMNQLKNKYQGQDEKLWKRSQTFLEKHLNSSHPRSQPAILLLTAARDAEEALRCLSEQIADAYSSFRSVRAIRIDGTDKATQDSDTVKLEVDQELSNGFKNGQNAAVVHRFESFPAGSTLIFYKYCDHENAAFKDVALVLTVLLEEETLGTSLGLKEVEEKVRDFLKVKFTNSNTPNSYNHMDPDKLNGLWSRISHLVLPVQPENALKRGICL
For assay [10], the target named is Alpha-bungarotoxin (Bungarus multicinctus) (UniProt P60615). The assay is described as follows: compounds binding labelled alpha-BTX control protein – biochemical, small-molecule microarray, Alexa647 label, 635/667 nm fluorescence, artefact control for SMM control protein annotation, profiling panel (AID 1117). To be noted: alpha-BTX-A647 binding fluorescence, higher = more signal.
Chain of Alpha-bungarotoxin (Bungarus multicinctus) (P60615 whole entry, looked up): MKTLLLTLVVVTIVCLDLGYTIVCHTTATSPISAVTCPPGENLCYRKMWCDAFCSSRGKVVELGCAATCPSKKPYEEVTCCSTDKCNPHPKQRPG

The target in the next assay is Albumin (Bos taurus) (UniProt P02769). The assay is described as follows: compounds binding labelled BSA control protein – biochemical, small-molecule microarray, Alexa647 label, 635/667 nm fluorescence, artefact control for SMM control protein annotation, profiling panel (AID 1118).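 Further: score merges 667 nm emission intensity and signal-to-noise per printed compound spot.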 The note with it: BSA-A647 binding, fluorescence 635 nm, higher = more signal.
Chain of Albumin (Bos taurus) (P02769 whole entry, looked up): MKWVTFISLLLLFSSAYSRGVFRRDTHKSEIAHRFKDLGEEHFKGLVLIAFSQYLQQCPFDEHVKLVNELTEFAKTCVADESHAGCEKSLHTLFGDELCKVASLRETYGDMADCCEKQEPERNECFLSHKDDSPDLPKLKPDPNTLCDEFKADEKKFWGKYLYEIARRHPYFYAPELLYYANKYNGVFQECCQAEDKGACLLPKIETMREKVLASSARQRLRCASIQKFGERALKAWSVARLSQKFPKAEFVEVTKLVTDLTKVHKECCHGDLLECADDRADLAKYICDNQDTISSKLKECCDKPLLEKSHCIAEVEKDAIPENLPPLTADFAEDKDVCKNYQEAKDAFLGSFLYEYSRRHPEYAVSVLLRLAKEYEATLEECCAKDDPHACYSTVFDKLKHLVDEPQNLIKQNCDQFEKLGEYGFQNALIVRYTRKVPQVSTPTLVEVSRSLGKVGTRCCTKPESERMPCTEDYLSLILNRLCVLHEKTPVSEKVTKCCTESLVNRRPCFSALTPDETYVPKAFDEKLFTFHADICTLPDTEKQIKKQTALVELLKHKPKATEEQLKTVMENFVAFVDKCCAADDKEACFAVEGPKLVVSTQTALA
Assay [11] in a line: probe aXIP binding to arrayed compounds – biochemical, NeuroSMM set, 635/667 nm fluorescence, primary screen (AID 1119).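 Further: probe is the protein aXip251-270 applied at 1 µg/mL to compound-printed slides; binding of probe to printed compounds measured as 667 nm fluorescence plus signal to noise.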 The note with it: small-molecule microarray, higher = more signal, called active from +8 up or from −8 down.
Assay [12] in a line: probe aNOTCH3 binding on compound microarray – biochemical, small-molecule microarray, 635/667 nm fluorescence, primary screen (AID 1120).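 Further: probe is a biotin-tagged antibody raised against NOTCH3 rather than NOTCH3 protein; score merges spot fluorescence near 667 nm with spot signal to noise.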 To be noted: higher = more signal.
A short description of assay [13]: probe aNOTCH2 binding on compound microarray – biochemical, small-molecule microarray, 635/667 nm fluorescence, primary screen (AID 1121).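 Further: score merges feature fluorescence read at 667 nm with its signal to noise.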 The note with it: higher = more signal.
For assay [14], the target named is Carbonic anhydrase 2 (Homo sapiens) (UniProt P00918). Briefly: compounds binding carbonic anhydrase 2 – biochemical, small-molecule microarray, Alexa647-labelled CAII, profiling panel (AID 1122). The note with it: CAII-A647 binding fluorescence, higher = more signal.
Assay [15] is described as follows: COS7 lysate on small-molecule microarray, probe aHis, 635 nm (AID 1123).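 Further: z-score combines 667nm fluorescence intensity with signal-to-noise per printed compound spot.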 To be noted: COS7 cell lysate, fluorescence, higher = more signal.
The nature of assay [16]: probe aLAP1 signal on lysate-treated microarray – cell lysate, small-molecule microarray, COS7 lysate, primary screen (AID 1124).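 Further: lysate comes from COS7 cells expressing LAP1 and is applied at 0.3 µg/mL; score merges spot fluorescence near 667 nm with signal-to-noise over triplicate slides.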 To be noted: probe aLAP1, fluorescence, higher = more signal.
The subject of another assay is Sam68 (KHDRBS1). The assay is described as follows: compounds binding KHDRBS1 protein – biochemical, small-molecule microarray, 635 nm fluorescence, primary screen (AID 1125).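 Further: score merges 667 nm channel intensity with signal to noise over triplicate slides.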 The note with it: higher = more signal.
Assay [17] concerns Chordin-like protein 2 (CHRDL2). The assay is described as follows: compounds binding chordin-like 2 – biochemical, small-molecule microarray, 635 nm fluorescence, primary screen (AID 1126).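 Further: printed compound slides probed with Chrdl2 protein at 4 µg/mL for 1 h at 4 C; score merges 667 nm emission intensity with signal to noise over three replicate slides.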 To be noted: fluorescence 635 nm, higher = more signal.
Assay [18] deals with Concanavalin-A (Canavalia ensiformis) (UniProt P02866). Briefly: compounds binding concanavalin A lectin – biochemical, small-molecule microarray, Alexa647 label, 635 nm, artefact control for SMM control protein annotation, primary screen (AID 1127).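 Further: z combines 667 nm emission intensity with signal-to-noise across three replicate slides.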 The note with it: ConA-A647 binding fluorescence, higher = more signal.
Chain of Concanavalin-A (Canavalia ensiformis) (P02866 whole entry, looked up): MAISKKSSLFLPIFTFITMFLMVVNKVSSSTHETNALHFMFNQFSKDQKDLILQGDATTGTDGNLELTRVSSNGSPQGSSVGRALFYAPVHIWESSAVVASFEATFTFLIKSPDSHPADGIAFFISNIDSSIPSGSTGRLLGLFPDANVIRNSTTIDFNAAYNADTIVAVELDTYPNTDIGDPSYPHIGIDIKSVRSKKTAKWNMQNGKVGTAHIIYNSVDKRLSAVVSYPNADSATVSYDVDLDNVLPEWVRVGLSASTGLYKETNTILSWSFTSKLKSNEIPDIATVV

For the molecule `C[C@H]1C2=C3C(CC[C@H]4C(OCc5ccc(F)cc5C(F)(F)F)OC[C@](C)([C@@H]34)N(C(=O)OC(C)(C)C)C2)C2COC(=O)OCC21` (stereo not given in full), the composite z-score in assay [1] was 1.35; in [3], -0.431; in [4] it was 2.39; in assay [5] it was 1.06; in [6], 0.0232; in assay [7], 0.26. For the same molecule, the composite z-score in assay [8] is -0.701; in [9] it was 0.908; in assay [10] it was 0.771; with Albumin (Bos taurus), 0.963; in [12] it was 0.242; in assay [13], 0.183. The composite z-score in [14] is 0.754; in assay [15], 2.93; in assay [16], 0.399; in the assay with Sam68 (KHDRBS1), 1.31; in assay [17], -1.67; in [18] it was 1.1. The z-score in assay [2] was -1.84. Further, the composite Z-score in assay [11] is -0.0452 (inactive).

In the case of `O=C(O)[C@H]1C[C@H]2C(=O)N3CCC[C@H]3C(=O)N2[C@H]1c1cccc(OCCO)c1`, the composite z-score in [1] is 1.1; in assay [3] it was 0.266; in assay [4], 0.0384; in [5], 0.286; in [6] it was -0.0944; in [7], -0.167. For the same molecule, the composite z-score is 0.0951 in assay [8]; 0.83 in assay [9]; 1.67 in [10]; -0.698 in the assay with Albumin (Bos taurus); -0.124 in assay [12]; -0.115 in [13]. Moreover, the composite z-score in assay [14] is 0.525; in assay [15] it was 1.21; in assay [16], -0.332; with Sam68 (KHDRBS1) it was 0.833; in assay [17] it was 0.996; in [18], 0.942. The z-score in assay [2] amounted to 1.55. In [11], the composite Z-score is 0.223 (inactive).

With `C=CCN1C(=O)[C@]2(CC=C)N=C(c3ccc(OCCCO)cc3)O[C@@H]2c2ccccc21`, the composite z-score in [1] stood at 1.37; in [3], 0.503; in assay [4], 1.94; in assay [5] it was 0.541; in [6] it was 0.123; in assay [7], 0.0253. Also, the composite z-score was 0.0962 in [8]; 1.14 in [9]; 1.08 in assay [10]; 0.93 in the assay with Albumin (Bos taurus); 0.193 in [12]; -0.0648 in assay [13]. In addition, the composite z-score worked out at 0.675 in assay [14]; 1.35 in [15]; 0.053 in assay [16]; 1.33 in the assay with Sam68 (KHDRBS1); 0.689 in assay [17]; 1.14 in assay [18]. The z-score in [2] was -2.63. Moreover, the composite Z-score in [11] is 1.66 (inactive).

In the case of `COC(=O)[C@@]1(Cc2ccc(F)cc2)[C@H]2c3cc(C(=O)N4CCCC4)n(CCc4c[nH]c5ccc(OC)cc45)c3C[C@H]2CN1C(=O)c1ccccc1`, the composite z-score in assay [1] was found to be 1.4; in assay [3] it was 0.474; in [4], 1.92; in [5], 0.878; in assay [6] it was 1.19; in assay [7], 1.17. The composite z-score in assay [8] was 2.98; in assay [9] it was 0.781; in assay [10], 1.23; with Albumin (Bos taurus), 0.871; in assay [12] it was 1.43; in assay [13], 0.849. Besides, the composite z-score in assay [14] was 0.313; in assay [15], 2.33; in assay [16], -0.143; in the assay with Sam68 (KHDRBS1), 0.929; in assay [17] it was -0.0865; in [18], 1.09. For the same molecule, the z-score in assay [2] is -2.22. Besides, the composite Z-score in assay [11] was 0.298 (inactive).

In the case of `O=C1O[C@@H](c2ccccc2)[C@@H](c2ccccc2)N2[C@@H](c3ccc(O)cc3)[C@]3(C(=O)Nc4ccccc43)[C@@H](C(=O)Nc3nc4ccccc4s3)[C@H]12`, the composite z-score in [1] was 1.36; in assay [3], 0.0034; in [4], 1.28; in assay [5], -0.596; in [6], 0.0495; in [7], 0.0815. Moreover, the composite z-score was -0.179 in assay [8]; 0.0579 in [9]; 1.32 in [10]; 0.625 with Albumin (Bos taurus); 0.0695 in [12]; -0.144 in assay [13]. Also, the composite z-score in assay [14] came out at 0.613; in assay [15], 1.39; in assay [16], 0.399; in the assay on Sam68 (KHDRBS1) it was 1.31; in assay [17] it was 0.0129; in assay [18], 1.17. Also, the z-score in [2] was -2.35. In addition, the composite Z-score in assay [11] was -0.8 (inactive).

For `CC(=O)n1cc(C(O)C2C=CC3C(=O)N(c4ccccc4)C(=O)C3N2Nc2ccccc2)c2ccccc21` (stereo not given), the composite z-score is -0.175 in assay [1]; -0.183 in [3]; 0.735 in assay [4]; 0.671 in assay [5]; 0.13 in [6]; 1.21 in assay [7]. In addition, the composite z-score turned out to be 0.974 in assay [8]; 1.09 in [9]; 1.41 in assay [10]; 0.408 with Albumin (Bos taurus); 0.504 in assay [12]; 0.207 in assay [13]. Further, the composite z-score in assay [14] was determined as 0.788; in assay [15] it was 1.08; in assay [16], 0.697; in the assay with Sam68 (KHDRBS1), 0.897; in assay [17] it was 0.8; in assay [18], 0.183. Also, the z-score in [2] was -1.95. In assay [11], the composite Z-score is 0.197 (inactive).
